We go through ten compounds from PubChem BioAssay (NCATS).

Results filed as inconclusive are left out. A call without a number means that no potency is given here. Calls of active or inactive are those of the source. Calls follow the shape of the dose curve; as a rule, active = well fitted inhibition curve with a large enough effect; inconclusive = small, poorly fitted or top-dose-only effect; inactive = flat fitted curve, though single readings scatter.
Potency is read from the fitted curve at half-maximal effect.

This test deals with Zika virus NS2B-NS3 protease (linked construct). In words: Confirmatory screen NINDS AMC qHTS for Zika virus inhibitors (AID 1347152). Also: nearly all actives have a fitted effect of over 70% in size. To be noted: Purified linked NS2B-NS3, AMC substrate fluorescence; series mostly up to 56.6 µM. The text has this:
Assay Submitters (PI): Avindra Nath, Ph.D., National Institute of Neurological Disorders and Stroke (NINDS), Bethesda, MD Radhakrishnan Padmanabhan, Ph.D., Georgetown University (GU), Washington D.C. Zika Virus causes congenital defects, including microcephaly and is associated with Guillain-Barre syndrome, eningoencephalitis and myelitis in infected adult. […] Using a target-based approach, we hope to establish a screening paradigm to uncover novel, cell-active NS2B-NS3 protease (Zika Virus) specific inhibitors from NCATS' collection of small molecules using qHTS. […] Four assay panel was created to identify potential Zika Virus inhibitors. Namely, (1) GU unlinked NS2B-NS3 AMC tagged protease qHTS, (2) GU unlinked NS2B-NS3 Rhodamine tagged protease qHTS, (3) NINDS linked NS2B-NS3 AMC tagged protease qHTS, (4) NINDS linked NS2B-NS3 Rhodamine tagged protease qHTS. Active compounds were re-acquired and re-screened to confirm inhibition. Inhibitors were further screened against various confirmatory and counterscreens in dose response format. Early Translation Branch (ETB) National Center for Advancing Translational Sciences (NCATS), Rockville, MD National Institute of Health (NIH), Bethesda, Maryland
Materials: For the linked assay, Nath lab (NINDS) provided the purified linked NS2B-NS3 protease which is consists of hydrophilic domain of NS2B linked to the NS3 protease domain by a flexible (-[…]-) linker. Control compound aprotinin is obtained from Thermo Scientific (#78432; Waltham, Massachusetts). NS2B-NS3 AMC substrate (Bz-Nle-Lys-Arg-Arg-AMC; Nle-KRR-AMC) purchased from Bachem (#I-1995; Torrance, CA). Ac-VKTGKR-AMC purchased from Genscript or Bachem, Ac-FAAGKR-AMC purchased from Genscript, Ac-GLVKRR-AMC purchased from Genscript, Ac-LKKR-AMC purchased from Genscript. NINDS AMC linked NS2B-NS3 protease qHTS protocol: Briefly, 3 microL of Zika virus linked NS2B-NS3 protease (1 nM for linked final concentration), in assay buffer (10 mM Tris-HCl pH 8.0 with 0.01% Tween 20) was dispensed into a 1,536-well solid-bottom black plate (Greiner Bio One, Monroe, NC). Twenty-three nL of compounds (final concentration range 7.28 nM to 114 microM) or control Aprotinin (final concentration range 3.47 nM to 114 microM) were transferred via Wako Pin-tool (Wako Automation, Richmond, VA). Samples were incubated (room temperature, protected from light) for 15 minutes followed by a 1 microL AMC substrate addition of (final concentration of 10 microM; Km = 18.3 µM). Plates were then read immediately on a ViewLux High-throughput CCD imager (PerkinElmer, Waltham, MA) equipped with standard UV fluorescence optics (340(30) nm excitation, 450(20) nm emission) then incubated (room temperature, protected from light) for 15 minutes (~20% conversion). The change in fluorescence intensity over the 15-minute reaction period was normalized against no-inhibitor and no-enzyme controls and the resulting percent inhibition data were fitted to a 4-parameter Hill equation. Aprotinin was used as the intraplate control.
(In general: In qHTS, concentration-response curves come from the screen itself.)
Turning to `COC(=O)C1=C(C)NC(C)=C(C(=O)OC)C1c1cccc(NC(=O)NCCCN2CCC(c3cccc(OC)c3)CC2)c1`, the Potency result is “inactive”. For `COc1ccc(/C=C/c2nc(NCCCN(C)C)c3ccccc3n2)cc1`, the Potency result was “inactive”.

With `Oc1cc2c(cc1O)CN(C(=S)NCCc1ccc(Cl)cc1)CCC2`, the Potency result is “inactive”. Consider `CN1CCN(c2cc3c(nn2)Oc2ccccc2N3C)CC1`, for which the Potency is 10.5 µM (active). With `CCCCN(CC)c1nc(C)nc2c1c(C)cn2-c1c(C)cc(C)cc1C`, the Potency entry was “inactive”. `S=c1[nH]c(-c2ccccc2)cn1-c1ccccc1`: the Potency result was “inactive”.

Regarding `Cn1c(=O)c2[nH]c(-c3ccccc3)nc2n(C)c1=O`, the Potency is 21.5 µM (active). For `O=C1NC(=O)/C(=C/c2ccc(-c3ccc(F)cc3O)o2)S1`, the Potency result is “inactive”. `COc1ccc(Br)cc1S(=O)(=O)NC(=O)/C=C/c1ccccc1Cc1ccc2ccccc2c1`: the Potency was 10.8 µM (active). In the case of `O=C(NOCC1CC1)c1cc(Br)c(F)c(F)c1Nc1ccc(I)cc1Cl` it was “inactive”.
